Our source for the TF binding intensity values is the supplement of paper PMC10681739.

In this test the target is T1, ETS1 (UniProt P14921).
T1 sequence: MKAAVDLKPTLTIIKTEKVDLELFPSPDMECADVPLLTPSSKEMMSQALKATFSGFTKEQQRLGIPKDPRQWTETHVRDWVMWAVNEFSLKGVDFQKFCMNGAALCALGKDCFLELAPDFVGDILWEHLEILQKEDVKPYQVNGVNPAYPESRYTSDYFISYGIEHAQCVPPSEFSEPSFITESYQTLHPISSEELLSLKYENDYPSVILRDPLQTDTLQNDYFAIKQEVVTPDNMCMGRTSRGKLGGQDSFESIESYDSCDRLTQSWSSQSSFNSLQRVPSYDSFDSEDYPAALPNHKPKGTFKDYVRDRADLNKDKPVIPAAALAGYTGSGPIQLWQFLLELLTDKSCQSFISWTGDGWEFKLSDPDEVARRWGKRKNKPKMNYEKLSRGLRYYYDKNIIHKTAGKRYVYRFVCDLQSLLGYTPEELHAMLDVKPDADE
Put plainly: TF binding intensity (PBM fluorescence), negative control probe (arbitrary fluorescence units); higher = stronger binding. As for the experimental part:
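gcPBM negative-control 36-bp genomic probes lacking TF binding sites. Each was incubated with recombinant human ETS1 or RUNX1 alone and detected by antibody fluorescence. Values are medians over replicate spots (4 spots for the ETS1-RUNX1 arrays, 3 for the ETS1-ETS1 array). The probes sit in constant array flanks that are not printed.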
The sequence “TAAATAAATAAACACTTTAGCACATTGACTTTAGAG (protein concentration 10 nM)” yielded a TF binding intensity of 111. In the case of “TAGTCCTGGAAAGGTCATGTCAACCCTCCTGCATAT (protein concentration 10 nM)” it was 115; in that of “GGCATCTACCTCCCAGGAGCAAGCGGGAGACAGCCC (protein concentration 10 nM)”, 134. With “GCTTTTTTTTTCTGTTGTGGGAGAAAGATGAGAGTC (protein concentration 1 nM)”, the TF binding intensity was determined as 535. As for “GCGTTCGAGGGACACTGGACATCTGGTGGCCCTCCA (protein concentration 10 nM)”, the figure is 93.7; as for “GATAGACATATAAAAACCACAAAAATCAAAACTGCA (protein concentration 1 nM)”, 485; as for “GGCAAGCTTATATAGTTTGCTTCATAAAACTCTATT (protein concentration 10 nM)”, 119. “AAGTATTGTAGTTGTTGTGGTAAAAACAGATAGATA (protein concentration 1 nM)” came in with a TF binding intensity of 529. As for “TGGACTAACTCCATTGCCTTTGTATACATTGGTTTC (protein concentration 10 nM)”, the TF binding intensity was 102. Consider “ATGGCATACTAAGTAGCCACAACATGCAAGATGGAC (protein concentration 1 nM)”, for which the TF binding intensity amounted to 440. As for “AGGCCTGTAGCATTTAGCTGGCCTCTGAGGAATAAC (protein concentration 10 nM)”, the figure is 101.

“AATATCTACAGGGCTCACTCTCCCATGCTCTTCAGG (protein concentration 10 nM)” came in with a TF binding intensity of 108. In the case of “CCCACTGTAATAGGCAGATACTGATGAAGTCCTGCA (protein concentration 10 nM)” it was 147; in that of “TAAGATCCACTGGCTTGAAATTCTTGCTGCCAGCAC (protein concentration 10 nM)”, 130.

“GTCAAAGGCTCTGCAGAGTCAAGTAGCCTCCCACTT (protein concentration 10 nM)” yielded a TF binding intensity of 112. On to “AGAGAATCTGATTGGTTGTTGACCTTTGGGACAAGT (protein concentration 10 nM)”, for which the TF binding intensity worked out at 105. Sequence “AAAAAAATAGCTTTAACCACAAAAACTCCTTGAAAA (protein concentration 1 nM)” showed a TF binding intensity of 514.

With “CTCAGTGCCTGCCTCAGATGTTTAAGTCTGAACATT (protein concentration 10 nM)”, the TF binding intensity came to 110. Turning to “CCTGCCTCATTTGCTCACGGGCTCCCTCCCTCAAGG (protein concentration 10 nM)”, the TF binding intensity is 113. The sequence “GGCTCCTATATTAAAATTGGTATTAGTAGACAATGT (protein concentration 10 nM)” showed a TF binding intensity of 131. In the case of “TTTTGGATGATGCAAACCGCGCAAAAGCAGCATTCA (protein concentration 1 nM)” it was 449; in that of “GCAGCTCTAGTTTCTACCACACCAATGGGAGGGATC (protein concentration 1 nM)”, 320; in that of “ACTCATTAGCAGTGAGCCACAAAGACTCTCTGGAAG (protein concentration 1 nM)”, 359. As for “GGGGGTATAGGGGAGCAGTCCCATGTAGTAGTAGAA (protein concentration 10 nM)”, the figure is 172; as for “CCTGTTTGAAAGAGAAAGAGGGCAGAGTGTGACATG (protein concentration 10 nM)”, 160; as for “TTCTTTGACTCACTATGCGGGTTGGTACATCTGGGG (protein concentration 1 nM)”, 476. As for “ACATCTCATGGTTTTAAAGTAAATGAATTAAAAGTC (protein concentration 10 nM)”, the figure is 116; as for “CCGGGACCCCGCCCCCGATCCCCGCCTACCGGGGCC (protein concentration 10 nM)”, 209; as for “ACCTCATCGAAAGTCTCTCTGGAGGCTGAGTTTGTC (protein concentration 10 nM)”, 123. In the case of “GTCTTGTTACTGGAGTGTGATAGCACCTAATAATAT (protein concentration 10 nM)”, the TF binding intensity is 150. Turning to “TATTTTCCAAAAGTGGCCACAACAACATCTGCCAAC (protein concentration 1 nM)”, the TF binding intensity turned out to be 442. As for “CTACAAGTCGTGAAGGGGCGAGGCGCAAAAGCGTAG (protein concentration 10 nM)”, the TF binding intensity came to 125.

“CTTCAAAGGCCCCGCATTAGCTGGGGTCGATCCAGA (protein concentration 10 nM)” gave a TF binding intensity of 154.

Consider “AGCAGAGTGTGATGAATGGATTCATATACGGTCTGA (protein concentration 10 nM)”, for which the TF binding intensity is 103. In the case of “GCCCTCTGCGGGGCAACAGCACGAGGCATTACCCCT (protein concentration 10 nM)” it was 107; in that of “CACACACTAAATCTCTGTACTAAATGAAAGGTTGCT (protein concentration 10 nM)”, 139; in that of “ACTGGCTAAGGTCTCTCCTGACCTGATTCCATTCTT (protein concentration 10 nM)”, 97.3. For the sequence “CAAAATGCTTAAAAGGTAACTTGACTCTTTGTTTGG (protein concentration 10 nM)”, the TF binding intensity was determined as 123. As for “GATGCTTTTGTCCCACTAGGGCTCGTGCCTTAGTGA (protein concentration 10 nM)”, the TF binding intensity is 112. As for “GAAGTTTCAAGATGTAGTAGTTAAAGTATTAACTTA (protein concentration 10 nM)”, the figure is 113.
